Most compounds without a hit are left out; they make up all but 18% or so of the library.
TDP1 cell CPT: qHTS for Inhibitors of human tyrosyl-DNA phosphodiesterase 1 (TDP1): qHTS in cells in presence of CPT; chicken DT40 Tdp1-/-;hTDP1 cells + 20 nM CPT, ATP luminescence, 48 h; Potency, µM (titrated, usually from 46.2 µM), without a hit: at the highest dose activity change, negative = growth inhibition, hits mostly inhibitors; hit rate 12% among 420,000; AID 686979, 2013; note: nearly all actives have a fitted effect of over 55% in size
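Chicken DT40 Tdp1-/- cells stably complemented with human TDP1 were seeded at 400 cells/well in medium containing 20 nM camptothecin, exposed to pin-transferred compounds, and grown at 37 °C for at least 48 hr. Viability was read as ATP luminescence.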
TDP1 inh: qHTS Assay for Inhibitors of Tyrosyl-DNA Phosphodiesterase (TDP1); Potency, µM (highest dose often 130 µM), for inactives: at the highest dose activity change, negative = inhibition, usual class: inhibitors; hit rate 0.28% among 350,000; Tyrosyl-DNA phosphodiesterase 1 (Homo sapiens), Q9NUW8; recombinant TDP1, AlphaScreen DNA substrate cleavage; note: nearly all actives have a fitted effect of over 40% in size
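Recombinant human Tdp1 (E. coli-expressed, 1 nM final) preincubated with compounds 15 min at room temperature, then 5'-biotin/3'-phosphotyrosine-FITC DNA substrate (15 nM final) added for 5 min. AlphaScreen beads (10 ug/ml final) added 10 min; cleavage lowers signal.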
TDP1 cell noCPT: qHTS for Inhibitors of human tyrosyl-DNA phosphodiesterase 1 (TDP1): qHTS in cells in absence of CPT; DT40 Tdp1-/- hTDP1 cells, no CPT, ATP luminescence, 48 h; Potency, µM (highest dose often 46.2 µM), for inactives: at the highest dose activity change, negative = growth inhibition, most hits filed as inhibitors; hit rate 15% among 420,000; AID 686978, 2013; note: nearly all actives have a fitted effect of over 55% in size
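DT40 Tdp1-/-;hTDP1 cells, no CPT (DMSO vehicle only), 400 cells/well; compounds pin-transferred; ≥48 hr, 37 °C; CellTiter-Glo 30 min RT dark, luminescence read.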
VDR inhibitor: Inhibitors of the vitamin D receptor (VDR): qHTS. VDR-SRC2-3 peptide fluorescence polarization, 2 h. Potency, µM, for the others: max response, negative = inhibition, actives largely listed as inhibitors. hit rate 0.93% among 400,000. AID 504847, 2011. Vitamin D3 receptor (Homo sapiens), P11473
Target sequence (P11473 whole entry, looked up): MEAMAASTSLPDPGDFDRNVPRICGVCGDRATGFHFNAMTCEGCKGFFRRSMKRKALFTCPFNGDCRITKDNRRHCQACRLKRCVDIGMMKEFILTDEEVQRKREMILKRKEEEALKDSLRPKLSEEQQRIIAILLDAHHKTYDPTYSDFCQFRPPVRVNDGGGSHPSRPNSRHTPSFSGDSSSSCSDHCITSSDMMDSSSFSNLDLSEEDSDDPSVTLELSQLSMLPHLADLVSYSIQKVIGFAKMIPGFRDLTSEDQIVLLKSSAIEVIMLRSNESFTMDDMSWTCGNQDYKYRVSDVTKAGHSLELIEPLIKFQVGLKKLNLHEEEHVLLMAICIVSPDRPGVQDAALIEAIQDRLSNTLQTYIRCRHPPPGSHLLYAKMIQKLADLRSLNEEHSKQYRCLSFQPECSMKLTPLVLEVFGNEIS
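Two reagent solutions held at 4 deg C in the dark were dispensed, compounds pinned at 23 nl, and the mixture incubated 2 h at room temperature. Read-out: fluorescence polarization of VDR–SRC2-3 peptide binding.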
PLK1 PBD block: qHTS for Inhibitors of PLK1-PDB (polo-like kinase 1 - polo-box domain): Primary Screen. Serine/threonine-protein kinase PLK1 (Homo sapiens), P53350. Plk1 PBD binding of FITC phosphopeptide, fluorescence polarization. Potency, µM, for the others: max response, negative = inhibition, hits mostly inhibitors. hit rate 2.8% among 360,000. AID 720504, 2013; note: series mostly up to about 57 µM; nearly all actives have a fitted effect of over 65% in size
KAT2A inh: qHTS Assay for Inhibitors of GCN5L2; Histone acetyltransferase KAT2A (Homo sapiens), Q92830; GCN5L2 HAT assay, ThioGlo1 CoA-SH fluorescence; Potency, µM (series often up to 58.9 µM), for the others: at the highest dose activity change, negative = inhibition, actives largely listed as inhibitors; hit rate 0.21% among 390,000
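Compounds, pin-transferred from DMSO stocks, meet 20nM GCN5L2 for 15 min before the reaction begins with H3(1-25) peptide (75uM) and acetyl-CoA (70uM). Thiol-reactive ThioGlo1 reports CoA release over 20 min at room temperature.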
An asterisk follows results filed as active; ? = inconclusive; nt = no result shown; ! = not active in a repeat; [ ] = dose if it differs, or a comment. Calls come from the whole dose curve; as a rule, active = well fitted curve in the direction sought with a large enough effect; inconclusive = small, poorly fitted or top-dose-only effect, or another doubt; inactive = no such curve, though single readings can be large; an effect the other way counts as inactive or inconclusive. % is set by controls: 0 for no effect and ±100 for the full control effect; potency is the fitted concentration of half-maximal effect.

SMILES	TDP1 cell CPT	TDP1 inh	TDP1 cell noCPT	VDR inhibitor	PLK1 PBD block	KAT2A inh
CCCCCn1c(=O)c2c(nc3n2CCN3c2ccc(Br)cc2)n(C)c1=O	?	4%	?	13%	nt	-11%
C=CCNc1nc(-c2ccccc2)c(C(=O)OCC)cc1C#N	?	nt	10µM*	-12%	24µM*	0%
Cc1cc(=O)n(Cc2cccc(F)c2)c2c1c(C)nn2-c1cccc(F)c1	-13%	-6%	-1%	-11%	nt	15%
NCCC[C@H](N)C(=O)O	5%	nt	3%	nt	nt	nt
Cc1ccc(C(=O)Cc2ccccc2)o1	-16%	nt	-1%	-3%	-7%	0%
O=C(NCc1ccccc1Cl)c1cc2c(s1)-c1ccc(Cl)cc1SC2	?	3%	?	1%	nt	-1%
Oc1cccc(Nc2nc(N3CCOCC3)nc(N3CCOCC3)n2)c1	5.2µM*	nt	8.2µM*	-21%	-8%	-20%
Cc1ccc(-c2nc(C(=O)NCc3ccccc3Cl)c3n2CCCCC3)cc1	nt	4%	nt	-2%	nt	-3%
CC(C)(C)c1cc2nc(NCCc3ccc(S(N)(=O)=O)cc3)ccn2n1	-15%	nt	-25%	nt	-12%	nt
Cc1csc2c(N3CCN(C(=O)Nc4ccc(OC(F)(F)F)cc4)CC3)ncnc12	10µM*	1%	18µM*	6%	-8%	-8%
O=C(NCc1ccncc1)C1Cc2c(-c3ccc(Cl)cc3)ccnc2O1 (stereo unspecified)	?	nt	?	nt	0%	nt
Cc1ccc2oc(C(=O)Nc3nnc(CC(C)C)s3)cc(=O)c2c1	0%	9%	-15%	17%	nt	-9%
O=C(N/N=C/c1c[nH]c2ccc(Br)cc12)c1ccn(Cc2ccc(Cl)cc2)n1	?	4%	21µM*	1%	-8%	-2%
C[C@@H]1CN([C@H](C)CO)S(=O)(=O)c2ccc(-c3ccc(C#N)cc3)cc2O[C@H]1CN(C)C(=O)Nc1cc(F)ccc1F	6.5µM*	nt	2.3µM*	nt	-8%	nt
N#Cc1ccc(CSc2nc3c(c(=O)[nH]2)CCC3)cc1	-1%	9%	-15%	6%	nt	-1%
COc1ccc2[nH]cc(CCNC(=O)c3cnn(-c4ccc(C)cc4)c3C3CCN(C(=O)OC(C)(C)C)CC3)c2c1	9.2µM*	7%	5.2µM*	9%	nt	0%
COc1ccccc1/C=C1\SC(=O)N(CCC(=O)NNC(=O)c2ccccc2Cl)C1=O	-7%	3%	-8%	-7%	-5%	-6%
Cc1ccc(C(=O)COC(=O)CN2C(=O)C3C4CCC(C4)C3C2=O)cc1[N+](=O)[O-] (stereo unspecified)	?	3%	?	-3%	0%	-8%
C/C(=N\Nc1nc(-c2ccccn2)nc2ccccc12)c1ccc(F)cc1	2.6µM*	nt	5.8µM*	-21%	-3%	6%
CC1(C(=O)NCc2cccc(Cl)c2)Cc2c(-c3ccc4c(c3)OCO4)ccnc2O1 (stereo unspecified)	26µM*	nt	16µM*	nt	3%	nt
Oc1ccc(Cl)cc1C1C=C(c2ccc3c(c2)OCO3)NC(c2cc(Br)ccc2F)N1 (stereo unspecified)	nt	3%	nt	?	nt	nt
CCc1ccc(OCCNc2cc(N3CCNC(C)C3)ccc2[N+](=O)[O-])cc1 (stereo unspecified)	23µM*	4%[56.1 µM]	?	8%	5%	-1%
CCOc1cc(C(=S)N2CCOCC2)ccc1OS(=O)(=O)c1ccc(NC(C)=O)cc1	10µM*	1%	16µM*	9%	-11%	-6%
CN(CCc1ccccc1)C(=O)c1ccc(NC(=O)Cc2ccc(NC(=O)C3CCN(C(=O)C4CCCC4)CC3)cc2)cc1	16µM*	nt	23µM*	-12%	-14%	nt
COCCNc1c(-c2cc3ccc(C)c(C)c3[nH]c2=O)nc2ccccn12	?	1%	18µM*	17%	-4%	0%
SMILES	TDP1 cell CPT	TDP1 inh	TDP1 cell noCPT	VDR inhibitor	PLK1 PBD block	KAT2A inh
COc1ccc2nc(N3CCN(C(=O)C4CC4)CC3)sc2c1	-3%	8%	-25%	-30%	nt	-3%
CC(C)Oc1cccc(-c2nnc(SCC(=O)Nc3ccc4c(c3)OCCO4)n2N)c1	-26%	5%	-26%	-13%	-19%	25µM*
Cc1ccc(S(=O)(=O)N2CCOCC2)cc1NS(=O)(=O)c1ccc(F)c(F)c1	-14%	5%	-13%	5%	-13%	0%
CCCCCCCCN1C(=O)[C@H](CC(=O)N2CCCC2)C[C@@]2(C(=O)OC)CCCCC=C12	16µM*	nt	18µM*	nt	7%	nt
CC[C@H](C)[C@@H]1OC(=O)[C@@H](C)[C@@H](CC)NC(=O)[C@H](C)N(C)C(=O)C(C)(C)C(=O)C(C)NC(=O)[C@H](Cc2ccccc2)N(C)C(=O)[C@H](C(C)C)N(C)C(=O)CNC(=O)[C@H](CC(C)C)N(C)C(=O)CNC1=O (stereo partly specified)	0.13µM*	nt	0.18µM*	nt	-9%	nt
COc1ccc(S(=O)(=O)N(C(=O)c2ccncc2)c2ccc3oc(C)c(C(C)=O)c3c2)cc1	3.7µM*	nt	2.3µM*	13%	nt	-2%
CN(Cc1ccco1)c1ncncc1-c1cccnc1	-9%	nt	-4%	45µM*	nt	-1%
CCOC(=O)C1=C(CN2CCC(C)CC2)NC(=O)NC1c1ccc(OC(C)C)cc1 (stereo unspecified)	23µM*	0%	?	-1%	nt	-6%
CCOc1ccc(CCNC(=O)c2ccc(CS(=O)Cc3ccc(Cl)cc3)o2)cc1OCC (stereo unspecified)	?	3%	15µM*	-2%	-3%	-3%
Cc1noc(C)c1S(=O)(=O)N(C)C[C@H]1Oc2c(cccc2N(C)C)C(=O)N([C@H](C)CO)C[C@@H]1C	-18%	100µM*	?	-4%	-11%	-3%
CCc1nn(-c2ccccc2)c2nc(-c3ccccc3OC)c3cc(OC)c(OC)cc3c12	18µM*	-8%[12.3 µM]	16µM*	6%	nt	2%
Cc1cc2nc(-c3ccc(SCc4ccccc4C#N)nc3)[nH]c2cc1C	?	0%	16µM*	0%	?	0%
Cc1cc(C)cc(NS(=O)(=O)c2ccc(-n3cccn3)cc2)c1	16µM*	3%	?	16%	nt	0%
O=C(Cn1nc(C(=O)O)c2ccccc2c1=O)Nc1cccc(S(=O)(=O)N2CCCC2)c1	14%	4%	10%	3%	-6%	-4%
